From PubChem BioAssay (EPA / NIEHS)
Where “and” joins values, the source holds several entries; their conditions need not be identical. Equal values may be shown once. Calls of active or inactive are those of the source. The calls were made as follows: active = hit-call score of the fitted dose curve at least 0.9, where 1 is the maximum; inactive = score below 0.9.

Tests used:
[1] = read-out: Monokine induced gamma interferon (MIG), CXCL9 (gene 4283); experiment: BSK_hDFCGF_MIG: BioMAP Diversity Plus: hDFCGF Assay for Monokine induced gamma interferon (MIG) Biomarker Activity (AID 2283063); conditions: primary human foreskin fibroblasts; actives raise or lower the signal
Outline: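 Chemicals were added to primary human foreskin fibroblast cultures, which were sampled 24 h later. MIG levels were then quantified by ELISA and responses fitted in both directions relative to DMSO.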

[2] = read-out: Matrix Metallopeptidase 1 (MMP1), MMP1 (gene 4312); experiment: BSK_hDFCGF_MMP1: BioMAP Diversity Plus: hDFCGF Assay for Matrix Metallopeptidase 1 (MMP1) Biomarker Activity (AID 2283064); conditions: primary human foreskin fibroblasts; actives raise or lower the signal
Outline: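 Primary human foreskin fibroblasts exposed to chemicals for 24 h; MMP1 measured by ELISA. Cytotoxicity tracked by SRB staining in parallel cultures; bidirectional fit relative to DMSO.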

[3] = read-out: Plasminogen activator inhibitor-1 (PAI1), SERPINE1 (gene 5054); experiment: BSK_hDFCGF_PAI1: BioMAP Diversity Plus: hDFCGF Assay for Plasminogen activator inhibitor-1 (PAI1) Biomarker Activity (AID 2283066); conditions: primary human foreskin fibroblasts; actives raise or lower the signal
Outline: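 Human foreskin fibroblast primary cells, 24 h chemical exposure; PAI-1 measured by ELISA. Bidirectional fitting relative to DMSO; parallel cultures stained with SRB for total protein to flag overt cytotoxicity.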

[4] = read-out: Interferon-gamma inducible Protein 10 (IP10), CXCL10 (gene 3627); experiment: BSK_KF3CT_IP10: BioMAP Diversity Plus: KF3CT Assay for Interferon-gamma inducible Protein 10 (IP10) Biomarker Activity (AID 2283068); conditions: primary human keratinocytes with fibroblasts; actives raise or lower the signal
Outline: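 ELISA read-out of IP-10 after 24 h chemical dosing of human skin primary co-culture (keratinocytes, foreskin fibroblasts). Gain or loss of signal relative to DMSO, bidirectional curve fit.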

[5] = BSK_KF3CT_SRB: Viability Assessment in the BioMAP Diversity Plus: KF3CT Assay (AID 2283069); conditions: primary human keratinocytes with fibroblasts;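 also: total protein by sulforhodamine B staining as a cytotoxicity measure; read 24 h after compound addition; fitted for both signal gain and loss against DMSO baseline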
Outline: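 Human keratinocyte and foreskin fibroblast co-culture exposed to chemical for 24 h. Total protein measured in parallel cultures by 0.1% sulforhodamine B staining after 10% TCA fixation, read at 560 nm; bidirectional fit relative to DMSO.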

[6] = read-out: Interleukin-1 alpha (IL1a), IL1A (gene 3552); experiment: BSK_KF3CT_IL1a: BioMAP Diversity Plus: KF3CT Assay for Interleukin-1 alpha (IL1a) Biomarker Activity (AID 2283070); conditions: primary human keratinocytes with fibroblasts; actives raise or lower the signal
Outline: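 Primary human keratinocyte plus foreskin fibroblast co-culture, dosed and measured at 24 h in 96-well plates. IL-1a level quantified by ELISA; bidirectional fit relative to DMSO.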

[7] = read-out: TIMP metallopeptidase inhibitor 2 (TIMP2), TIMP2 (gene 7077); experiment: BSK_KF3CT_TIMP2: BioMAP Diversity Plus: KF3CT Assay for TIMP metallopeptidase inhibitor 2 (TIMP2) Biomarker Activity (AID 2283071); conditions: primary human keratinocytes with fibroblasts; actives raise or lower the signal
Outline: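 Co-culture of human primary keratinocytes and foreskin fibroblasts, measured 24 h after chemical dosing. TIMP-2 quantified by ELISA and fitted in both directions relative to DMSO. Cytotoxicity checked in parallel cultures by SRB total-protein staining.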

[8] = read-out: Matrix Metallopeptidase 9 (MMP9), MMP9 (gene 4318); experiment: BSK_KF3CT_MMP9: BioMAP Diversity Plus: KF3CT Assay for Matrix Metallopeptidase 9 (MMP9) Biomarker Activity (AID 2283074); conditions: primary human keratinocytes with fibroblasts; actives raise or lower the signal
Outline: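 Human keratinocyte and foreskin fibroblast co-culture exposed to chemicals for 24 h; MMP9 biomarker measured by ELISA, bidirectional fitting relative to DMSO; cytotoxicity tracked by SRB total protein staining in parallel cultures.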

[9] = read-out: urokinase plasminogen activator (uPA), PLAU (gene 5328); experiment: BSK_KF3CT_uPA: BioMAP Diversity Plus: KF3CT Assay for urokinase plasminogen activator (uPA) Biomarker Activity (AID 2283075); conditions: primary human keratinocytes with fibroblasts; actives raise or lower the signal
Outline: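 Primary human keratinocyte/foreskin fibroblast co-culture exposed to chemical; uPA measured by ELISA at 24 h. Bidirectional fit versus DMSO, with parallel SRB total-protein staining for cytotoxicity.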

[10] = BSK_LPS_SRB: Viability Assessment in the BioMAP Diversity Plus: LPS Assay (AID 2283079); conditions: primary human HUVEC with PBMC;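 also: total protein by sulforhodamine B absorbance as a cytotoxicity measure; measured one day after compound addition; fitted in both directions against DMSO so loss or gain of signal counts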
Outline: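 Readout is SRB absorbance at 560 nm (0.1% stain, TCA-fixed parallel cultures) as a total-protein cytotoxicity measure. Cells: primary human umbilical vein endothelium plus peripheral blood mononuclear cells, 24 h after chemical exposure; DMSO served as baseline.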

[11] = read-out: Tumor necrosis factor (Homo sapiens) (UniProt P01375); experiment: BSK_LPS_TNFa: BioMAP Diversity Plus: LPS Assay for Tumour Necrosis Factor alpha (TNFa) Biomarker Activity (AID 2283085); conditions: primary human HUVEC with PBMC; actives raise or lower the signal
Outline: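 Human umbilical vein endothelial cells co-cultured with PBMC and stimulated with LPS. TNFa was measured by ELISA 24 h after chemical dosing, fitted bidirectionally relative to DMSO.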

[12] = read-out: Vascular cell adhesion molecule 1 (VCAM1), VCAM1 (gene 7412); experiment: BSK_LPS_VCAM1: BioMAP Diversity Plus: LPS Assay for Vascular cell adhesion molecule 1 (VCAM1) Biomarker Activity (AID 2283086); conditions: primary human HUVEC with PBMC; actives raise or lower the signal
Outline: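 Human umbilical vein endothelial cells co-cultured with PBMC and stimulated with LPS; VCAM-1 measured by ELISA 24 h after dosing. Bidirectional curve fitting against DMSO baseline; cytotoxicity tracked in parallel by SRB total-protein staining.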

CD38, CD38 (gene 952) = experiment: BSK_SAg_CD38: BioMAP Diversity Plus: SAg Assay for CD38 Biomarker Activity (AID 2283087); conditions: primary human HUVEC with PBMC; actives raise or lower the signal
Outline: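 Human HUVEC plus PBMC co-culture stimulated with superantigen; CD38 measured by ELISA 24 h after chemical dosing. Fluorescence read-out, bidirectional fit against DMSO; cytotoxicity tracked in parallel by SRB and Alamar Blue.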

[13] = read-out: Monocyte Chemoattractant Protein-1 (MCP1), CCL2 (gene 6347); experiment: BSK_SAg_MCP1: BioMAP Diversity Plus: SAg Assay for Monocyte Chemoattractant Protein-1 (MCP1) Biomarker Activity (AID 2283090); conditions: primary human HUVEC with PBMC; actives raise or lower the signal
Outline: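 MCP-1 levels in the endothelial–PBMC SAg co-culture were quantified by ELISA at 24 h post-dosing; both increases and decreases versus DMSO scored. Cytotoxicity monitored by SRB total protein in parallel cultures.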

[14] = read-out: E-selectin (Homo sapiens) (UniProt P16581); experiment: BSK_SAg_Eselectin: BioMAP Diversity Plus: SAg Assay for Eselectin Biomarker Activity (AID 2283091); conditions: primary human HUVEC with PBMC; actives raise or lower the signal
Outline: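 Co-culture: HUVEC + PBMC. Dose compound; 24 h. ELISA for E-selectin. Bidirectional fit vs DMSO.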

[15] = read-out: Monokine induced gamma interferon (MIG), CXCL9 (gene 4283); experiment: BSK_SAg_MIG: BioMAP Diversity Plus: SAg Assay for Monokine induced gamma interferon (MIG) Biomarker Activity (AID 2283092); conditions: primary human HUVEC with PBMC; actives raise or lower the signal
Outline: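 Endothelial cells and PBMC were co-cultured, exposed to test chemicals, and sampled 24 h later. MIG was measured by ELISA, and responses were fitted in both directions relative to DMSO.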

[16] = read-out: Interleukin-8 (IL8), CXCL8 (gene 3576); experiment: BSK_SAg_IL8: BioMAP Diversity Plus: SAg Assay for Interleukin-8 (IL8) Biomarker Activity (AID 2283094); conditions: primary human HUVEC with PBMC; actives raise or lower the signal
Outline: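 Human umbilical vein endothelial cells co-cultured with PBMC, stimulated with superantigen; IL-8 measured by ELISA 24 h after chemical dosing. Bidirectional fitting versus DMSO; SRB staining in parallel cultures tracks cytotoxicity.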

[17] = BSK_SAg_Proliferation: Cell Proliferation Assessment in the BioMAP Diversity Plus: SAg Assay (AID 2283095); conditions: primary human HUVEC with PBMC
Outline: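 Human umbilical vein endothelial cells co-cultured with PBMC; sulforhodamine B total-protein staining (0.1% SRB after 10% TCA fixation, absorbance 560 nm) at 96 h in sub-confluent culture. Fitted bidirectionally against DMSO.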

[18] = ATG_GLI_CIS: Attagene CIS-FACTORIAL HepG2 Assay for human Zinc Finger Protein GLI1 (AID 2282945); conditions: HepG2, Attagene cis-factorial reporter mRNA, GLI element; actives raise or lower the signal
Outline: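 Transiently transfected HepG2 cells report endogenous transcription factor activity via cis-element-driven reporter units. After 24 h compound exposure, reporter mRNA was measured by RT-PCR with capillary electrophoresis; bidirectional fitting against DMSO baseline.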

[19] = target: Heat shock factor protein 1 (Homo sapiens) (UniProt Q00613); experiment: ATG_HSE_CIS: Attagene CIS-FACTORIAL HepG2 Assay for human Heat Shock Transcription Factor 1 (HSE) (AID 2282953); conditions: HepG2 HSE cis-reporter, Attagene RNA transcription; actives raise or lower the signal
Outline: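 Endogenous transcription factor activity captured via cis-promoter reporter units transfected into HepG2; treatment lasted 24 h. Fluorescence intensity of reporter fragments analysed with bidirectional curve fitting, DMSO baseline.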

Measured: AC50

Sequence of E-selectin (Homo sapiens) (P16581 whole entry, looked up): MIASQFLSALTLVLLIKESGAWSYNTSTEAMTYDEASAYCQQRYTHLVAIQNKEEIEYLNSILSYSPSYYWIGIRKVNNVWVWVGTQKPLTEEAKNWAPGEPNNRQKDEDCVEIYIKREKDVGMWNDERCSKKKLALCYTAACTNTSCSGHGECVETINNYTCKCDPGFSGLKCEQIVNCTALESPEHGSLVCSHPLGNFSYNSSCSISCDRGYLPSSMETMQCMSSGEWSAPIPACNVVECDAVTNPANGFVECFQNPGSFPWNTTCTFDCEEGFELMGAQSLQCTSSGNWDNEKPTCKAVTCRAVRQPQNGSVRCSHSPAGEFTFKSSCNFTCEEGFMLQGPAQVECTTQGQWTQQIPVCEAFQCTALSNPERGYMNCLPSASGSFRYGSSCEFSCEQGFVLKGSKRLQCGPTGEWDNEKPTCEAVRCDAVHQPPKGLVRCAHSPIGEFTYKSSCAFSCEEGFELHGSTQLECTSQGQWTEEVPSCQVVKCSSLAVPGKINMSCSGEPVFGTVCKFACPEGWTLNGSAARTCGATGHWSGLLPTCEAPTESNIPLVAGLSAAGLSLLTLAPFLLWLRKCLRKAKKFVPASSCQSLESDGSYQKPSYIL
Sequence of Tumor necrosis factor (Homo sapiens) (P01375 whole entry, looked up): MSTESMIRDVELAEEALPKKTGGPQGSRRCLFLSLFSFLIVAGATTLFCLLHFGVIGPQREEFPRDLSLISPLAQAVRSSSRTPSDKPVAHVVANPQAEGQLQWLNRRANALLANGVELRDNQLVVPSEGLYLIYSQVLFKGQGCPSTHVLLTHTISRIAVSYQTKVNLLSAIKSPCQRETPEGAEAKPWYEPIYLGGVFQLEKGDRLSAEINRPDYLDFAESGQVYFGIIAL
Sequence of Heat shock factor protein 1 (Homo sapiens) (Q00613 whole entry, looked up, the tested form may be a part): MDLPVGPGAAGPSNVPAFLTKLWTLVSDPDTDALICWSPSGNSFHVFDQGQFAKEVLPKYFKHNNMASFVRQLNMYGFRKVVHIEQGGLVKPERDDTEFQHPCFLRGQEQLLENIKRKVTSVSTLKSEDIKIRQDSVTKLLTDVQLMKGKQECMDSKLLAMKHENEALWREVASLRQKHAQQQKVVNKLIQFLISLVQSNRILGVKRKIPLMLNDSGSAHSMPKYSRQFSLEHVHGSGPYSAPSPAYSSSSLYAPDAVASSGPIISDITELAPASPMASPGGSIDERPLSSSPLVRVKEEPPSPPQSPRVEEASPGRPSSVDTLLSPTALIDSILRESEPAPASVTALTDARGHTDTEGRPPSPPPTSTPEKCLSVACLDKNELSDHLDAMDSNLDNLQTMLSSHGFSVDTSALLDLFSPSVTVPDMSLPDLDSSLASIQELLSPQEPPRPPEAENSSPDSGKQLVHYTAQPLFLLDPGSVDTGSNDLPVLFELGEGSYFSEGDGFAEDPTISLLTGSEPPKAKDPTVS

CC(C)C1OCCN1CCOC(=O)NCCCCCCNC(=O)OCCN1CCOC1C(C)C (configuration not stated)
not listed: [18] | [19]
inactive: all other assays above

COc1ccccc1Oc1c(NS(=O)(=O)c2ccc(C(C)(C)C)cc2)nc(-c2ncccn2)nc1OCCO
active: [17] 6.88 µM and 8.61 µM
not listed: [18] | [19]
inactive: all other assays above

CCO[Si](OCC)(OCC)c1ccccc1
inactive: [18] | [19]

CC(C)(C)NC(=O)[C@@H]1CN(Cc2cccnc2)CCN1C[C@@H](O)C[C@@H](Cc1ccccc1)C(=O)N[C@H]1c2ccccc2C[C@H]1O
inactive: [18] | [19]

O=C(O)Cc1c[nH]c2ccccc12
inactive: [19]

CC[N+](CC)(CC(=O)Nc1c(C)cccc1C)Cc1ccccc1 (tested in a mixture with another compound)
not listed: [19]
inactive: all other assays above

C=C(C)C(=O)OCC1CCCO1 (configuration not stated)
inactive: [18] | [19]
